From PubChem BioAssay (NCATS)
Records with an inconclusive call do not appear. Calls of active or inactive are those of the source. Unless noted, calls follow the shape of the full dose curve.

Columns and labels:
[1] = qHTS for Inhibitors of the Functional Ribonucleoprotein Complex (vRNP) of Lassa (LASV) Arenavirus: LASV Primary Screen - GLuc reporter signal (AID 1347082; calls by dose curve; tested in HEK293 reporter line; also: nearly all actives have a fitted effect of over 60% in size)
[2] = qHTS for Inhibitors of the Functional Ribonucleoprotein Complex (vRNP) of Lassa (LASV) Arenavirus: Viability assay - alamar blue signal for LASV Primary Screen (AID 1347083; calls by dose curve; tested in HEK293 reporter line; also: nearly all actives have a fitted effect of over 80% in size)
[3] = qHTS for Inhibitors of the Functional Ribonucleoprotein Complex (vRNP) of Lymphocytic Choriomeningitis Arenaviruses (LCMV): Viability assay - alamar blue signal for LCMV Primary Screen (AID 1347085; calls by dose curve; tested in HEK293 reporter line; also: nearly all actives have a fitted effect of over 80% in size)
[4] = biological target: Nucleoprotein (Lymphocytic choriomeningitis virus (strain Armstrong)) (UniProt P09992); test: qHTS for Inhibitors of the Functional Ribonucleoprotein Complex (vRNP) of Lymphocytic Choriomeningitis Arenaviruses (LCMV): LCMV Primary Screen - GLuc reporter signal (AID 1347086); also: nearly all actives have a fitted effect of over 70% in size
Nucleoprotein (Lymphocytic choriomeningitis virus (strain Armstrong)), sequence (P09992 whole entry, looked up): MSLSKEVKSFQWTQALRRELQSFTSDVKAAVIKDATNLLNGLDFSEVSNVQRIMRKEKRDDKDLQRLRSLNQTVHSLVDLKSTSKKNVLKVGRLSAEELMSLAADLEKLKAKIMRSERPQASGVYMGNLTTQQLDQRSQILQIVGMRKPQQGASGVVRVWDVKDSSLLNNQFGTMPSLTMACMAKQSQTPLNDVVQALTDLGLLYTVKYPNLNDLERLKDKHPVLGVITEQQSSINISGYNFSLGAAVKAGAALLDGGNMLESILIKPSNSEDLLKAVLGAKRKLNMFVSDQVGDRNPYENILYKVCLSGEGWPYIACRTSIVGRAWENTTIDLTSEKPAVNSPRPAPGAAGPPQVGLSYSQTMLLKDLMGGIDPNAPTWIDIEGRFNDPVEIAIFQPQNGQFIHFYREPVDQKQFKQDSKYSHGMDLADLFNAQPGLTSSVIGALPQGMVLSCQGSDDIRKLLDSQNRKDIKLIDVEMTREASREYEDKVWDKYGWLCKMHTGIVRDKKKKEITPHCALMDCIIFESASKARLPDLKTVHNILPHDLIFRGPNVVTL
% is scaled to controls: 0 for no effect and ±100 for the full control effect.
Also: series mostly up to about 57 µM.

CC(=O)CC(c1ccccc1)c1c(O)c2ccccc2oc1=O (stereo not given)
inactive: Potency [1] | Potency [2] | Potency [3] | Potency [4]

Cn1cc(S(C)=O)c(=O)c2ccc(F)cc21 (stereo not given)
inactive: Potency [1] | Potency [2] | Potency [3] | Potency [4]

Cc1nnc(NS(=O)(=O)c2ccc(N)cc2)s1
inactive: Potency [1] | Potency [2] | Potency [3] | Potency [4]

CC(C)C(=O)Nc1cccc(C(F)(F)F)c1
inactive: Potency [1] | Potency [2] | Potency [3] | Potency [4]

CC(CCc1ccc2c(c1)OCO2)NN (stereo not given)
inactive: Potency [1] | Potency [2] | Potency [3] | Potency [4]

C/C=C/C=N/NC(=O)c1ccncc1
inactive: Potency [1] | Potency [2] | Potency [3] | Potency [4]

CCCCCCCCCCCCCCCC(=O)O
inactive: Potency [1] | Potency [2] | Potency [3] | Potency [4]

Nc1ccc(S(=O)(=O)NCc2ccccc2)cc1
inactive: Potency [1] | Potency [2] | Potency [3] | Potency [4]

Cc1cc(O)cc(C)c1Cl
inactive: Potency [1] | Potency [2] | Potency [3] | Potency [4]

Cc1ccnc(NS(=O)(=O)c2ccc(N)cc2)n1
inactive: Potency [1] | Potency [2] | Potency [3] | Potency [4]

NC(CO)(CO)CO
inactive: Potency [1] | Potency [2] | Potency [3] | Potency [4]

CC(=O)OCC(=O)[C@@]1(O)[C@H](C)C[C@H]2[C@@H]3CCC4=CC(=O)C=C[C@]4(C)[C@@]3(F)[C@@H](O)C[C@@]21C
inactive: Potency [1] | Potency [2] | Potency [3] | Potency [4]

Clc1ccc2nsnc2c1NC1=NCCN1
inactive: Potency [1] | Potency [2] | Potency [3] | Potency [4]

CN1C(C)(C)CCCC1(C)C
inactive: Potency [1] | Potency [2] | Potency [3] | Potency [4]

Nc1ccc(S(=O)(=O)Nc2ccccn2)cc1
inactive: Potency [1] | Potency [2] | Potency [3] | Potency [4]

O=C(O)CSCC(=O)NC1CCSC1=O (stereo not given)
inactive: Potency [1] | Potency [2] | Potency [3] | Potency [4]

CC(=O)N[C@@H](CC(C)C)C(=O)O
inactive: Potency [1] | Potency [2] | Potency [3] | Potency [4]

Nc1ccc(C(=O)Oc2ccccc2)c(O)c1
inactive: Potency [1] | Potency [2] | Potency [3] | Potency [4]

CCC(C(=O)OCCN(CC)CC)c1ccccc1 (stereo not given)
inactive: Potency [1] | Potency [2] | Potency [3] | Potency [4]

NC(=O)c1ccc([N+](=O)[O-])cc1Cl
inactive: Potency [1] | Potency [2] | Potency [3] | Potency [4]

CC(=O)OCC(=O)[C@H]1CC[C@H]2[C@@H]3CCC4=CC(=O)CC[C@]4(C)[C@H]3CC[C@]12C
inactive: Potency [1] | Potency [2] | Potency [3] | Potency [4]

CCN(CC)C(=O)/C(C#N)=C/c1cc(O)c(O)c([N+](=O)[O-])c1
inactive: Potency [1] | Potency [2] | Potency [3] | Potency [4]

O=C(O)CCCC[P+](c1ccccc1)(c1ccccc1)c1ccccc1
inactive: Potency [1] | Potency [2] | Potency [3] | Potency [4]

O=C(O)CCCCC1CCSS1 (stereo not given)
inactive: Potency [1] | Potency [2] | Potency [3] | Potency [4]

Cc1cccc(C)c1NC(=O)CC12CCCN1CCC2
inactive: Potency [1] | Potency [2] | Potency [3] | Potency [4]

Nc1ncnc2c1ncn2[C@@H]1O[C@H](CO)[C@@H](O)[C@H]1O
inactive: Potency [1] | Potency [2] | Potency [3] | Potency [4]

NC(=O)NS(=O)(=O)c1ccc(Cl)cc1
inactive: Potency [1] | Potency [2] | Potency [3] | Potency [4]

COc1ccc2cc([C@H](C)C(=O)O)ccc2c1
inactive: Potency [1] | Potency [2] | Potency [3] | Potency [4]

CC(C)=CCC/C(C)=C/CC/C(C)=C/CCC(=O)OC/C=C(\C)CCC=C(C)C
inactive: Potency [1] | Potency [2] | Potency [3] | Potency [4]

CCN(CC)CCNC(=O)COc1ccc(OC)cc1
inactive: Potency [1] | Potency [2] | Potency [3] | Potency [4]

CC1(C)OC[C@@H]2O[C@@]3(C(=O)O)OC(C)(C)O[C@H]3[C@@H]2O1
inactive: Potency [1] | Potency [2] | Potency [3] | Potency [4]

CC[C@H](C)[C@H](N)C(=O)O
inactive: Potency [1] | Potency [2] | Potency [3] | Potency [4]

Cc1ccc(C(C)C)c(O)c1
inactive: Potency [1] | Potency [2] | Potency [3] | Potency [4]

C/C=C1\[C@H]2C=C(C)C[C@]1(N)c1ccc(=O)[nH]c1C2
inactive: Potency [1] | Potency [2] | Potency [3] | Potency [4]

CCc1cc(C(N)=S)ccn1
inactive: Potency [1] | Potency [2] | Potency [3] | Potency [4]

CN1CCN(c2c(F)cc3c(=O)c(C(=O)O)cn4c3c2SCC4)CC1
inactive: Potency [1] | Potency [2] | Potency [3] | Potency [4]

COc1ccc(/C(C)=C/C(=O)O)c(OC)c1
inactive: Potency [1] | Potency [2] | Potency [3] | Potency [4]

O=C(O)Cc1cn(-c2ccccc2)nc1-c1ccc(Cl)cc1
inactive: Potency [1] | Potency [2] | Potency [3] | Potency [4]

CCCOC(=O)c1ccccc1
inactive: Potency [1] | Potency [2] | Potency [3] | Potency [4]

CCC(C(=O)NC(=O)NC(C)=O)c1ccccc1 (stereo not given)
inactive: Potency [1] | Potency [2] | Potency [3] | Potency [4]

COc1ccccc1OCC(O)CO (stereo not given)
inactive: Potency [1] | Potency [2] | Potency [3] | Potency [4]

C#C[C@]1(O)CC[C@H]2[C@@H]3CCc4cc(OC5CCCC5)ccc4[C@H]3CC[C@@]21C
inactive: Potency [1] | Potency [2] | Potency [3] | Potency [4]

COC(=O)c1ccc(O)cc1
inactive: Potency [1] | Potency [2] | Potency [3] | Potency [4]

O=C(O)CCCCCCCC(=O)O
inactive: Potency [1] | Potency [2] | Potency [3] | Potency [4]

NC(=O)c1cc[n+](CC2=C(C(=O)[O-])N3C(=O)[C@@H](NC(=O)Cc4cccs4)[C@H]3SC2)cc1
inactive: Potency [1] | Potency [2] | Potency [3] | Potency [4]

CCN(CC)CCNC(=O)c1ccc(N)cc1
inactive: Potency [1] | Potency [2] | Potency [3] | Potency [4]

Nc1c(I)cc(I)c(C(=O)N(CCC(=O)O)c2ccccc2)c1I
inactive: Potency [1] | Potency [2] | Potency [3] | Potency [4]

CC(C)(C)NC[C@H](O)COc1cccc2c1CCCC2=O
inactive: Potency [1] | Potency [2] | Potency [3] | Potency [4]

CC(=O)Oc1cccc2c1C(=O)c1c(OC(C)=O)cc(C(=O)O)cc1C2=O
inactive: Potency [1] | Potency [2] | Potency [3] | Potency [4]

COC(=O)c1cc(Cl)ccc1NS(=O)(=O)C(F)(F)F
inactive: Potency [1] | Potency [2] | Potency [3] | Potency [4]

CC1(C)Oc2ccc(C#N)cc2[C@@H](N2CCCC2=O)[C@@H]1O
inactive: Potency [1] | Potency [2] | Potency [3] | Potency [4]

CC1CN(c2cc3c(cc2F)c(=O)c(C(=O)O)cn3-c2ccc(F)cc2F)CCN1 (stereo not given)
inactive: activity change, negative = inhibition [1] 7.88% [at 5.82 µM] | activity change, negative = reduced viability [2] 9.98% [at 5.82 µM] | activity change, negative = lower viability [3] 2.49% [at 5.82 µM] | activity change, negative = inhibition [4] -0.151% [at 5.82 µM]

Cc1noc(NS(=O)(=O)c2ccc(N)cc2)c1C
inactive: Potency [1] | Potency [2] | Potency [3] | Potency [4]

NC(Cc1ccc(Cl)cc1)C(=O)O (stereo not given)
inactive: Potency [1] | Potency [2] | Potency [3] | Potency [4]

Cc1ncc([N+](=O)[O-])n1CC(O)CCl (stereo not given)
inactive: Potency [1] | Potency [2] | Potency [3] | Potency [4]

CN=C(NC#N)Nc1ccc(C2=NNC(=O)CC2C)cc1 (stereo not given)
inactive: Potency [1] | Potency [2] | Potency [3] | Potency [4]

CCc1oc2ccccc2c1C(=O)c1cc(I)c(O)c(I)c1
inactive: Potency [1] | Potency [2] | Potency [3] | Potency [4]

O=C(Oc1ccccc1C(=O)O)c1ccccc1O
inactive: Potency [1] | Potency [2] | Potency [3] | Potency [4]

O=C(O)c1cc(-c2ccccc2)nc2ccccc12
inactive: Potency [1] | Potency [2] | Potency [3] | Potency [4]

NCCNCCNCCNCCN
inactive: activity change, negative = inhibition [1] -3.37% [at 11.5 µM] | activity change, negative = reduced viability [2] 1.27% [at 11.5 µM] | activity change, negative = lower viability [3] 2.19% [at 11.5 µM] | activity change, negative = inhibition [4] -1.94% [at 11.5 µM]
